Laboratory results: ChEMBL document CHEMBL1961873, “Compounds: GSK PKIS; Assays: Nanosyn kinase panel” (2012)

Assays:
[1] = biological target: Mitogen-activated protein kinase kinase kinase kinase 4 (Homo sapiens) (UniProt O95819); conditions: at 1 µM;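 further: reported figure is an averaged inhibition value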
[2] = biological target: Dual specificity mitogen-activated protein kinase kinase 1 (Homo sapiens) (UniProt Q02750); conditions: at 0.1 µM
[3] = biological target: Dual specificity mitogen-activated protein kinase kinase 1 (Homo sapiens) (UniProt Q02750); conditions: at 1 µM
[4] = biological target: Misshapen-like kinase 1 (Homo sapiens) (UniProt Q8N4C8); conditions: at 0.1 µM
Sequence of Misshapen-like kinase 1 (Homo sapiens) (Q8N4C8 whole entry, looked up): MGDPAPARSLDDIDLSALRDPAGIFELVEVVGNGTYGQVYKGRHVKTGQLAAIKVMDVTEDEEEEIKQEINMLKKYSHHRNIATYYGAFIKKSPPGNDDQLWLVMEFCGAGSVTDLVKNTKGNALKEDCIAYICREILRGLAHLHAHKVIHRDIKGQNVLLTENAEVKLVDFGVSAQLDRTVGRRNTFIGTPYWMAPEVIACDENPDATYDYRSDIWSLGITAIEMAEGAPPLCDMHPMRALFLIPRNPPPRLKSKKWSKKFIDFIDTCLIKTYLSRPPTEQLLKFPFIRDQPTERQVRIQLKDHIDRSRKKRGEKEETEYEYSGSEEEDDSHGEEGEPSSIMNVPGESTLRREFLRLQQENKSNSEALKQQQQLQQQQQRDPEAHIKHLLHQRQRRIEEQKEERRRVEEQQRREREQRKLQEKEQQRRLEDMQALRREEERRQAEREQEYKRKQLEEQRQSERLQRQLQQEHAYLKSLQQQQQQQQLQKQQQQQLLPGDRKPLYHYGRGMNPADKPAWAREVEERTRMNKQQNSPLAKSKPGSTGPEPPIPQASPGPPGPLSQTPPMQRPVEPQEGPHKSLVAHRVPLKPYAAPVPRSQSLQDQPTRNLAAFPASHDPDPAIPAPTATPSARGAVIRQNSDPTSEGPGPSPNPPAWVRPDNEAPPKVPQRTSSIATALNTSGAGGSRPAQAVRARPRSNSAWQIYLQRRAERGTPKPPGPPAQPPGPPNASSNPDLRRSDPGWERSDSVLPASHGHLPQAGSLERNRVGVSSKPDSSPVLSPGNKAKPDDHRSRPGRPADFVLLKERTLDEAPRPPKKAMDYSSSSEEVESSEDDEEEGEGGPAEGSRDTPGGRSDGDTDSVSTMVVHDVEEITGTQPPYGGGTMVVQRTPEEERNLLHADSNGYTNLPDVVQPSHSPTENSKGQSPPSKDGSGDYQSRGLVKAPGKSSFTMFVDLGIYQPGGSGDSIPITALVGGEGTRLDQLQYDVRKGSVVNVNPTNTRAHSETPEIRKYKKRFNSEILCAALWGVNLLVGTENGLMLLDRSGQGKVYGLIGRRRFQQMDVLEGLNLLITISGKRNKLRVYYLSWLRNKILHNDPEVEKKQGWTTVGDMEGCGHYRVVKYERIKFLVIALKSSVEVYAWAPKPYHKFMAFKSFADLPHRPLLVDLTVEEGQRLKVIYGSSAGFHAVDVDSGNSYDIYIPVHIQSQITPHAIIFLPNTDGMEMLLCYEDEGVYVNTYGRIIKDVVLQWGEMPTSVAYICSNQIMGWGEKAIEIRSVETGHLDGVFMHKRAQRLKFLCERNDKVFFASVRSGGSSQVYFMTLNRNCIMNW

[5] = biological target: Misshapen-like kinase 1 (Homo sapiens) (UniProt Q8N4C8); conditions: at 1 µM
[6] = biological target: T1, Serine/threonine-protein kinase 4 (Homo sapiens) (UniProt Q13043); conditions: at 0.1 µM
T1 sequence (whole entry): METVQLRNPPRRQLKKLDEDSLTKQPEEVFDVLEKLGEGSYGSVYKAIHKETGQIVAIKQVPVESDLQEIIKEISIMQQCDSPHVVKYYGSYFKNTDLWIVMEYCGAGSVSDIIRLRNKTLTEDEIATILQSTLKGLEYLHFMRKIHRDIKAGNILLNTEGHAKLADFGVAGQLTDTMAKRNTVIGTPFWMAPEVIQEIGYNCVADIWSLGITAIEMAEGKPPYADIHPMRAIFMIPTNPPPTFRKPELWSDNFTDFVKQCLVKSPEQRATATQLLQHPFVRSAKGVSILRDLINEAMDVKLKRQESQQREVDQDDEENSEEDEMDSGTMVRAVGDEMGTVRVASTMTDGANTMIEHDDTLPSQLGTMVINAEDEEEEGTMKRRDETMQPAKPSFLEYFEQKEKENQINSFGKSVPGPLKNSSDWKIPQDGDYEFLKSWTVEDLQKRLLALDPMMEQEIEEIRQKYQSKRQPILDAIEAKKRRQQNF

[7] = biological target: T1, Serine/threonine-protein kinase 4 (Homo sapiens); conditions: at 1 µM
[8] = biological target: T2, Serine/threonine-protein kinase 3 (Homo sapiens) (UniProt Q13188); conditions: at 0.1 µM
T2 sequence (whole entry): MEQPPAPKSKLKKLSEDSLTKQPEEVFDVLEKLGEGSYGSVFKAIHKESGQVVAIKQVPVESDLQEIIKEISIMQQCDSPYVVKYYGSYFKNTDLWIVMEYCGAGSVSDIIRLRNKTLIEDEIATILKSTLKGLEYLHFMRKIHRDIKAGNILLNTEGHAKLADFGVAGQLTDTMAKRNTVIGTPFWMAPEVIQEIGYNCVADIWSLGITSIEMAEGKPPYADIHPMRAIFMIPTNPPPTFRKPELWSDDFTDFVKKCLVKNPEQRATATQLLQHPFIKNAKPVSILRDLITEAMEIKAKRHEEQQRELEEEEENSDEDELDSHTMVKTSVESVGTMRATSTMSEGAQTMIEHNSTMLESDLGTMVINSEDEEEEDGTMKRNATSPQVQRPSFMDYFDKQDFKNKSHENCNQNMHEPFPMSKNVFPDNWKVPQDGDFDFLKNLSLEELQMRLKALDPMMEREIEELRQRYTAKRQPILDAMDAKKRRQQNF

[9] = biological target: T2, Serine/threonine-protein kinase 3 (Homo sapiens); conditions: at 1 µM
[10] = biological target: Serine/threonine-protein kinase 26 (Homo sapiens) (UniProt Q9P289); conditions: at 0.1 µM
Sequence of Serine/threonine-protein kinase 26 (Homo sapiens) (Q9P289 2-416 limits assumed): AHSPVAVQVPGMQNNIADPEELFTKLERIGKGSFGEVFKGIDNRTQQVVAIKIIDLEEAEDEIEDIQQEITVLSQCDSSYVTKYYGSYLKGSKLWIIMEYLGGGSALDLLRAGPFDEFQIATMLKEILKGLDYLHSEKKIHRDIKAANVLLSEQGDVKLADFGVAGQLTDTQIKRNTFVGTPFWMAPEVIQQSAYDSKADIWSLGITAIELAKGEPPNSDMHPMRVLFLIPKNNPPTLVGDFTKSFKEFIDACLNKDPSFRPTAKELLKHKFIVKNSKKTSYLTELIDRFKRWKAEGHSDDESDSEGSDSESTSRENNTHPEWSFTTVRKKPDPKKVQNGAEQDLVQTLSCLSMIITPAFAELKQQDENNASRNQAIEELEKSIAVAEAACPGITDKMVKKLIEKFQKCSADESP

[11] = biological target: Serine/threonine-protein kinase 26 (Homo sapiens) (UniProt Q9P289); conditions: at 1 µM
[12] = biological target: Serine/threonine-protein kinase PAK 1 (Homo sapiens) (UniProt Q13153); conditions: at 0.1 µM
[13] = biological target: Serine/threonine-protein kinase PAK 1 (Homo sapiens) (UniProt Q13153); conditions: at 1 µM
[14] = biological target: Serine/threonine-protein kinase PAK 2 (Homo sapiens) (UniProt Q13177); conditions: at 0.1 µM
[15] = biological target: Serine/threonine-protein kinase PAK 2 (Homo sapiens) (UniProt Q13177); conditions: at 1 µM
[16] = biological target: Serine/threonine-protein kinase PAK 3 (Homo sapiens) (UniProt O75914); conditions: at 0.1 µM
Sequence of Serine/threonine-protein kinase PAK 3 (Homo sapiens) (O75914 whole entry, looked up): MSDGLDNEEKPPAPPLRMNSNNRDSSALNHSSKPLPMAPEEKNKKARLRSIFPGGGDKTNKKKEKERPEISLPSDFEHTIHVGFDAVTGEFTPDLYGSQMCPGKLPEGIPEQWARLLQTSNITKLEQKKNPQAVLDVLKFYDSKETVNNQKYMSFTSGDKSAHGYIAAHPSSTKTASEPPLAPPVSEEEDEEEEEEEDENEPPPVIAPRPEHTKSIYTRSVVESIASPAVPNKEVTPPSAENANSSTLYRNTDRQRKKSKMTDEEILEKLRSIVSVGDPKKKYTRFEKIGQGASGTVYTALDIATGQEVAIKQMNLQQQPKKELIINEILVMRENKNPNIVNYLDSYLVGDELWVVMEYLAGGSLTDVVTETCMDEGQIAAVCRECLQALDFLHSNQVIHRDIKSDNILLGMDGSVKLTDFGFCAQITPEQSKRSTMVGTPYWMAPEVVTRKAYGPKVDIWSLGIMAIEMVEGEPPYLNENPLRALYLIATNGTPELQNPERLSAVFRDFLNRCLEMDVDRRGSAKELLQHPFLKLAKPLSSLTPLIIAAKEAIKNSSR

[17] = biological target: Serine/threonine-protein kinase PAK 3 (Homo sapiens) (UniProt O75914); conditions: at 1 µM
[18] = biological target: Serine/threonine-protein kinase PAK 5 (Homo sapiens) (UniProt Q9P286); conditions: at 0.1 µM
Sequence of Serine/threonine-protein kinase PAK 5 (Homo sapiens) (Q9P286 whole entry, looked up): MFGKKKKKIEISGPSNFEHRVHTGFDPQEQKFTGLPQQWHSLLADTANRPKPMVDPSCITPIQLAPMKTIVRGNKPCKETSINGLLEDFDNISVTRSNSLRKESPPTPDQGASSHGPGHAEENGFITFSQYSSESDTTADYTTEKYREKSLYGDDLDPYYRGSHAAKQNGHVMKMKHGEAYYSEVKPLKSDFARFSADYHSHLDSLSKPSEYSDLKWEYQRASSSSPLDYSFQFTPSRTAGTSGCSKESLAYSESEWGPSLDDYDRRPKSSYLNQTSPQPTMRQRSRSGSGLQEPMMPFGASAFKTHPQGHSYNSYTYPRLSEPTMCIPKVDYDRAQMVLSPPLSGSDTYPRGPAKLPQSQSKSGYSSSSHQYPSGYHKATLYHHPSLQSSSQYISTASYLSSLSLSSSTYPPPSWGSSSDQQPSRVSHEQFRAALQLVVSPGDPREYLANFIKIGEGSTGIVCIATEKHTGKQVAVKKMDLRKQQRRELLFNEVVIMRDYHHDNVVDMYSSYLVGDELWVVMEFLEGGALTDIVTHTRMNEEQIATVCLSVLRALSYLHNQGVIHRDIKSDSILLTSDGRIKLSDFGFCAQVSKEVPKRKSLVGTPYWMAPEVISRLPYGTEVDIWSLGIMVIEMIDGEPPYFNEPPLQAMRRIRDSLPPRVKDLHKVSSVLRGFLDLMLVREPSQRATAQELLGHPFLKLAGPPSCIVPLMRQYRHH

[19] = biological target: Serine/threonine-protein kinase PAK 5 (Homo sapiens) (UniProt Q9P286); conditions: at 1 µM
[20] = biological target: Serine/threonine-protein kinase PAK 6 (Homo sapiens) (UniProt Q9NQU5); conditions: at 0.1 µM;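 further: mean PAK6 inhibition reported from the GSK PKIS screen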

Sequence of Mitogen-activated protein kinase kinase kinase kinase 4 (Homo sapiens) (O95819 2-1239 limits assumed): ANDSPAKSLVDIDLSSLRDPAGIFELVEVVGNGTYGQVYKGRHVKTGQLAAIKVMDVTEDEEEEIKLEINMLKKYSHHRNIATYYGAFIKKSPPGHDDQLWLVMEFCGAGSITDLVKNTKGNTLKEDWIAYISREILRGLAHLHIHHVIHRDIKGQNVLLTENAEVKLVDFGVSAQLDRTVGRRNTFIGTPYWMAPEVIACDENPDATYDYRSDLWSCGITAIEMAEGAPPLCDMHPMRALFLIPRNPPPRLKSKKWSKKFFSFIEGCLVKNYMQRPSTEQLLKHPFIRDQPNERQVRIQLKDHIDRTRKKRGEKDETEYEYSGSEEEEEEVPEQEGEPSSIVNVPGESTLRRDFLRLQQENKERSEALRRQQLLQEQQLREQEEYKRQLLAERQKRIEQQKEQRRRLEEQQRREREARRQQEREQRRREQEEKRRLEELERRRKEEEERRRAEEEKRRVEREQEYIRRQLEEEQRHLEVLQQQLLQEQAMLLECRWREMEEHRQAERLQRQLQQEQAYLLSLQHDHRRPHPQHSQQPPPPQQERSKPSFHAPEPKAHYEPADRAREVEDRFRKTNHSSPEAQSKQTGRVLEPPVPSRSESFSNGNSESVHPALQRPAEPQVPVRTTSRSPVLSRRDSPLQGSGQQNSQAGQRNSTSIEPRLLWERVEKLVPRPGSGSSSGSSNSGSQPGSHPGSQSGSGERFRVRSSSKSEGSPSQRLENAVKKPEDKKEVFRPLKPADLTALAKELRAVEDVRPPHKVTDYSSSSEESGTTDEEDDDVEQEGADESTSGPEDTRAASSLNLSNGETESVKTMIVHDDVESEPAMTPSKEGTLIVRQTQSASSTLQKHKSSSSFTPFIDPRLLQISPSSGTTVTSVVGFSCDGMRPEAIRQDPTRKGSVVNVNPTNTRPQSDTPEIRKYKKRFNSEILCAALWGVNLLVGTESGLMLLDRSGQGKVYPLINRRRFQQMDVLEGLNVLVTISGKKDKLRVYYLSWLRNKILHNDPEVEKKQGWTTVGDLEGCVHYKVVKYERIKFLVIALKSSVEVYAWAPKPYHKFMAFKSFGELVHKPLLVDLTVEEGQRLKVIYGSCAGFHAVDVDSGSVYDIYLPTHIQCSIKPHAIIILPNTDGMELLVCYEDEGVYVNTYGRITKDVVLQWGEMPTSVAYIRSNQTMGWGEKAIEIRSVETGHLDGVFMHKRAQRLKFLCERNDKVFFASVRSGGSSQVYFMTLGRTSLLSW
Sequence of Dual specificity mitogen-activated protein kinase kinase 1 (Homo sapiens) (Q02750 whole entry): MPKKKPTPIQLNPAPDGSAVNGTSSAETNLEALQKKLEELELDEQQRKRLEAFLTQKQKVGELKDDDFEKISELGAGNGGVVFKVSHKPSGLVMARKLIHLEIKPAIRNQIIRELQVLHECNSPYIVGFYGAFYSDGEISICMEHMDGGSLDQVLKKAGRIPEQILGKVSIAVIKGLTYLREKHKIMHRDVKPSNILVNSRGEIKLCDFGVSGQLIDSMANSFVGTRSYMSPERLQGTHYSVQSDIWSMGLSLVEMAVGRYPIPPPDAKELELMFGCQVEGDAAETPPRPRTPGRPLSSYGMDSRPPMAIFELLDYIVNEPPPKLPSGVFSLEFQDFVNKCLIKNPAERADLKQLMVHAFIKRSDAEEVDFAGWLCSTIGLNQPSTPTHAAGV

SMILES | inhibition [1] [%] | inhibition [2] [%] | inhibition [3] [%] | inhibition [4] [%] | inhibition [5] [%] | inhibition [6] [%] | inhibition [7] [%] | inhibition [8] [%] | inhibition [9] [%] | inhibition [10] [%] | inhibition [11] [%] | inhibition [12] [%] | inhibition [13] [%] | inhibition [14] [%] | inhibition [15] [%] | inhibition [16] [%] | inhibition [17] [%] | inhibition [18] [%] | inhibition [19] [%] | inhibition [20] [%]
COc1cccc(-n2ncc3c(N/N=C/c4ccc(F)cc4)ncnc32)c1 | 21.2 | 4.9 | 3.13 | 7.39 | 17.2 | 7.56 | 9.41 | 9.36 | 9.98 | -1.54 | -2.12 | 4.83 | 7.12 | 2.32 | 2.24 | 4.66 | 4.91 | 9.72 | 5.66 | 3.88
Nc1nc(-c2ccc(F)cc2)c(-c2ccc3ncccc3n2)s1 | 61.8 | 6.1 | 4.31 | 13.2 | 47.9 | 6.16 | 6.98 | 7.16 | 5.82 | 0.24 | 9.07 | 6.29 | 6.35 | 1.67 | 2.07 | 5.1 | 5.56 | 2.84 | 4.21 | 1.6
Fc1ccc(-c2nn3ncccc3c2-c2ccnc(Nc3ccc4c(c3)OCCO4)n2)cc1 | 73.2 | 5.8 | 11.7 | 16.4 | 65.2 | 3.27 | 5.1 | 3.68 | 3.21 | -0.01 | 7.97 | 5.7 | 9.76 | 1.46 | 2.5 | 4.83 | 4.47 | -1.83 | -2.83 | -0.14
Fc1ccc(-c2cc(-c3c[nH]nc3-c3ccccn3)ccn2)cc1 | 59.6 | 5.25 | 3.85 | 10.7 | 44.4 | 4.5 | 6.92 | 6.43 | 7.79 | -0.73 | 1.02 | 6.01 | 5.42 | 1.23 | 1.38 | 4.08 | 5.11 | 6.2 | 2.37 | -1.74
Fc1ccc(-c2nn3ccccc3c2-c2ccncc2)cc1 | 38.3 | 1.23 | 2.3 | 4.74 | 22.3 | 0.01 | 0.15 | 0.09 | 0.63 | -1.27 | 2.42 | 3.29 | 1.62 | -0.13 | -0.1 | 1.29 | 1.75 | -0.38 | -4.35 | 4.75
CS(=O)(=O)CCNCc1ccc(-c2ccc3ncnc(Nc4ccc(OCc5ccccc5)c(C(F)(F)F)c4)c3c2)o1 | 4.73 | 3.83 | 3.81 | 5.41 | 5.83 | 2.67 | 3.71 | 4.04 | 4.03 | -1.35 | -2.67 | 4.26 | 8.46 | 1.24 | 1.28 | 4.99 | 4.14 | 1.91 | 3.73 | -5.25
CNC(=O)c1cccc(C#Cc2cncnc2Nc2ccc(OCc3cccc(F)c3)c(Cl)c2)c1 | 5.4 | 0.1 | 1.05 | -0.5 | 5.14 | 4.83 | 8.84 | 5.85 | 7.85 | 0.31 | 4.41 | 2.05 | 1.45 | 0.68 | 1.72 | -0.16 | 0.51 | 7.61 | -2.53 | 9.54
Cc1cccc(Nc2ncc(-c3ccccc3)o2)c1 | 14.1 | 2.53 | 2.53 | 2.9 | 10.2 | 1.44 | 4.08 | 1.8 | 4.97 | 0.69 | 1.87 | -2.05 | 3.35 | 0.94 | 2.06 | 2.83 | 5.76 | 1.42 | 10.2 | -4.69
CCn1c(-c2nonc2N)nc2ccccc21 | 22.5 | 4.06 | 4.74 | 5.52 | 13.2 | 5.56 | 7.11 | 6.31 | 5.79 | -1.3 | -1.31 | 5 | 6.81 | 3.34 | 2.08 | 1.86 | 4.13 | 5.02 | 8.78 | 0.13
CCCN(CCS(C)(=O)=O)Cc1ccc(-c2ccc3ncnc(Nc4ccc(OCc5cccc(F)c5)c(Cl)c4)c3c2)o1 | 11.1 | 1.53 | 1.76 | 2.96 | 7.61 | 2.67 | 4.13 | 0.87 | 2.11 | 0.58 | 2.97 | 5.02 | 3.91 | 0.72 | 0.92 | 1.58 | 2.05 | 3.25 | 9.68 | -9.75
Clc1ccc(-c2nn3ncccc3c2-c2ccnc(Nc3ccccc3)n2)cc1 | 39.9 | 1.32 | 2.28 | 5.91 | 33 | 0.77 | 0.46 | -0.25 | -0.67 | 1.4 | 2.44 | 2.29 | -0.81 | 1.12 | -0.15 | 0.58 | 0.87 | 7.85 | -0.84 | 7.89
N#Cc1c(NC(=O)CN2CCOCC2)sc2c1CCCC2 | 8.62 | 6.12 | 5.95 | 6.83 | 6.87 | 5.59 | 8.28 | 4.7 | 8.26 | -1.62 | -0.59 | 8.81 | 4.43 | 1.25 | 0.76 | 3.48 | 4.91 | 2.38 | 3.24 | 0.72
COc1cc(Nc2nccc(Nc3ccc4c(C)n[nH]c4c3)n2)cc(OC)c1OC | 12.4 | 2.25 | 4.1 | 2.58 | 11 | 5.05 | 7.86 | 5.15 | 6.19 | 1.12 | 3 | 2.19 | 7.51 | 0.97 | 3.21 | 2.53 | 5.23 | 1.57 | 15.3 | -4.29
CS(=O)(=O)CCNCc1coc(-c2ccc3ncnc(Nc4ccc(OCc5ccccc5)cc4)c3c2)c1 | 7.26 | 2.33 | 3.36 | 5.08 | 4.66 | 2.75 | 3.41 | 4.25 | 3.71 | -2.22 | 2.64 | 2.37 | 4.92 | 0.82 | 0.14 | 3.37 | 3.31 | 3.59 | 3.38 | -4
